# Of roughly 8,800 targets only a part is listed; those with a hit were picked by preference. About 0.5% of all pairs of compound and target were hits. Values without a mark were called inactive.
# Columns and labels:
# Experiment in all cases: log2 fold change, soluble protein after heating vs DMSO (PISA); higher = thermal stabilisation; K562 lysate, 10 uM; active = over 0.2 and 3.5 SD of the protein, either way, in both replicates (recomputed)
# vemurafenib = compound: CCCS(=O)(=O)Nc1ccc(F)c(C(=O)c2c[nH]c3ncc(-c4ccc(Cl)cc4)cc23)c1F [vemurafenib]
# How it was run: (§1)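 Log-two fold change in thermal stability relative to solvent controls is reported from duplicates. For each sample, crude K562 extract from dounce-homogenised pellets in PBS pH 7.4 with 1 mM MgCl2, at 1 mg/mL protein, was treated with 10 μM compound for 30 min. Aliquots heated for 3 min across 48°C-58°C were pooled, brought to 0.5% NP-40 at 4°C and cleared at 21,000xg for 90 min. The supernatant was quantified by TMTpro 16plex LC-MS/MS with channel sums equalised.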
# [1] = compound: CCCS(=O)(=O)Nc1ccc(F)c(C(=O)c2c[nH]c3ncc(Cl)cc23)c1F
# How it was run: as §1
# barasertib = compound: CCN(CCCOc1ccc2c(Nc3cc(CC(=O)Nc4cccc(F)c4)[nH]n3)ncnc2c1)CCOP(=O)(O)O [barasertib]
# How it was run: as §1
# [2] = compound: CC[C@@H]1C(=O)N(C)c2cnc(Nc3ccc(C(=O)NC4CCN(C)CC4)cc3OC)nc2N1C1CCCC1
# How it was run: as §1
# volasertib = compound: CC[C@@H]1C(=O)N(C)c2cnc(Nc3ccc(C(=O)N[C@H]4CC[C@H](N5CCN(CC6CC6)CC5)CC4)cc3OC)nc2N1C(C)C [volasertib]
# How it was run: as §1
# [3] = compound: CCn1c(C(=O)N(C2CC2)C2CC2)cc2c3c(ncn3C)c(Nc3cc(C)n(C)n3)nc21
# How it was run: as §1
# [4] = compound: CCn1cc(-c2ccnc3[nH]c(-c4cccc(CN(C)C)c4)cc23)c(-c2ccc(NC(=O)N(C)C)cc2)n1
# How it was run: as §1
# [5] = compound: CN1CCC(CNc2ccc3ncc(-c4cccc(OC(F)(F)F)c4)n3n2)CC1
# How it was run: as §1
# saracatinib = compound: CN1CCN(CCOc2cc(OC3CCOCC3)c3c(Nc4c(Cl)ccc5c4OCO5)ncnc3c2)CC1 [saracatinib]
# How it was run: as §1
# sotrastaurin = compound: CN1CCN(c2nc(C3=C(c4c[nH]c5ccccc45)C(=O)NC3=O)c3ccccc3n2)CC1 [sotrastaurin]
# How it was run: as §1
# alvocidib = compound: CN1CC[C@H](c2c(O)cc(O)c3c(=O)cc(-c4ccccc4Cl)oc23)[C@H](O)C1 [alvocidib]
# How it was run: as §1
# Tubastatin A = compound: CN1CCc2c(c3ccccc3n2Cc2ccc(C(=O)NO)cc2)C1 [Tubastatin A]
# How it was run: as §1
# [6] = compound: CNC(=O)C1=CC=CC=C1NC2=NC(=NC=C2Cl)NC3=C(C=C(C=C3)N4CCOCC4)OC
# How it was run: as §1
# defactinib = compound: CNC(=O)c1ccc(Nc2ncc(C(F)(F)F)c(NCc3nccnc3N(C)S(C)(=O)=O)n2)cc1 [defactinib]
# How it was run: as §1
# [7] = compound: CNc1nc(-c2ccc3c(N)n[nH]c3c2)cc(N2C[C@@H](C(=O)NC3CCCCC3)CC[C@H]2C)n1
# How it was run: as §1
# encorafenib = compound: COC(=O)N[C@@H](C)CNc1nccc(-c2cn(C(C)C)nc2-c2cc(Cl)cc(NS(C)(=O)=O)c2F)n1 [encorafenib]
# How it was run: as §1
# [8] = compound: COC(=O)[C@H](CCSC)NC(=O)C1=C(C=C(C=C1)NC[C@H](CS)N)C2=CC=CC=C2
# How it was run: as §1
# alisertib = compound: COc1cc(Nc2ncc3c(n2)-c2ccc(Cl)cc2C(c2c(F)cccc2OC)=NC3)ccc1C(=O)O [alisertib]
# How it was run: as §1
# [9] = compound: COc1cc2nc(-c3cc(F)ccc3O)nc(N[C@@H]3CNC[C@H]3C(C)(C)O)c2cc1OC
# How it was run: as §1
# gefitinib = compound: COc1cc2ncnc(Nc3ccc(F)c(Cl)c3)c2cc1OCCCN1CCOCC1 [gefitinib]
# How it was run: as §1
# Chain of UniProt P40261 (P40261 whole entry, looked up): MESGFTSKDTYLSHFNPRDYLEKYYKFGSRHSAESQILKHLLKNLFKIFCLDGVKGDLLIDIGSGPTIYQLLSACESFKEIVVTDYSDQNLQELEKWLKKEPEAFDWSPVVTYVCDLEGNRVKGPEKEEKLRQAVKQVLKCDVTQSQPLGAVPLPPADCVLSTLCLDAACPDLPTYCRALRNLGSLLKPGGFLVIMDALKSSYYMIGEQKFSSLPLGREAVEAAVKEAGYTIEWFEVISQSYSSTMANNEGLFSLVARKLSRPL
# Chain of UniProt Q5SRE5 (Q5SRE5 whole entry, looked up): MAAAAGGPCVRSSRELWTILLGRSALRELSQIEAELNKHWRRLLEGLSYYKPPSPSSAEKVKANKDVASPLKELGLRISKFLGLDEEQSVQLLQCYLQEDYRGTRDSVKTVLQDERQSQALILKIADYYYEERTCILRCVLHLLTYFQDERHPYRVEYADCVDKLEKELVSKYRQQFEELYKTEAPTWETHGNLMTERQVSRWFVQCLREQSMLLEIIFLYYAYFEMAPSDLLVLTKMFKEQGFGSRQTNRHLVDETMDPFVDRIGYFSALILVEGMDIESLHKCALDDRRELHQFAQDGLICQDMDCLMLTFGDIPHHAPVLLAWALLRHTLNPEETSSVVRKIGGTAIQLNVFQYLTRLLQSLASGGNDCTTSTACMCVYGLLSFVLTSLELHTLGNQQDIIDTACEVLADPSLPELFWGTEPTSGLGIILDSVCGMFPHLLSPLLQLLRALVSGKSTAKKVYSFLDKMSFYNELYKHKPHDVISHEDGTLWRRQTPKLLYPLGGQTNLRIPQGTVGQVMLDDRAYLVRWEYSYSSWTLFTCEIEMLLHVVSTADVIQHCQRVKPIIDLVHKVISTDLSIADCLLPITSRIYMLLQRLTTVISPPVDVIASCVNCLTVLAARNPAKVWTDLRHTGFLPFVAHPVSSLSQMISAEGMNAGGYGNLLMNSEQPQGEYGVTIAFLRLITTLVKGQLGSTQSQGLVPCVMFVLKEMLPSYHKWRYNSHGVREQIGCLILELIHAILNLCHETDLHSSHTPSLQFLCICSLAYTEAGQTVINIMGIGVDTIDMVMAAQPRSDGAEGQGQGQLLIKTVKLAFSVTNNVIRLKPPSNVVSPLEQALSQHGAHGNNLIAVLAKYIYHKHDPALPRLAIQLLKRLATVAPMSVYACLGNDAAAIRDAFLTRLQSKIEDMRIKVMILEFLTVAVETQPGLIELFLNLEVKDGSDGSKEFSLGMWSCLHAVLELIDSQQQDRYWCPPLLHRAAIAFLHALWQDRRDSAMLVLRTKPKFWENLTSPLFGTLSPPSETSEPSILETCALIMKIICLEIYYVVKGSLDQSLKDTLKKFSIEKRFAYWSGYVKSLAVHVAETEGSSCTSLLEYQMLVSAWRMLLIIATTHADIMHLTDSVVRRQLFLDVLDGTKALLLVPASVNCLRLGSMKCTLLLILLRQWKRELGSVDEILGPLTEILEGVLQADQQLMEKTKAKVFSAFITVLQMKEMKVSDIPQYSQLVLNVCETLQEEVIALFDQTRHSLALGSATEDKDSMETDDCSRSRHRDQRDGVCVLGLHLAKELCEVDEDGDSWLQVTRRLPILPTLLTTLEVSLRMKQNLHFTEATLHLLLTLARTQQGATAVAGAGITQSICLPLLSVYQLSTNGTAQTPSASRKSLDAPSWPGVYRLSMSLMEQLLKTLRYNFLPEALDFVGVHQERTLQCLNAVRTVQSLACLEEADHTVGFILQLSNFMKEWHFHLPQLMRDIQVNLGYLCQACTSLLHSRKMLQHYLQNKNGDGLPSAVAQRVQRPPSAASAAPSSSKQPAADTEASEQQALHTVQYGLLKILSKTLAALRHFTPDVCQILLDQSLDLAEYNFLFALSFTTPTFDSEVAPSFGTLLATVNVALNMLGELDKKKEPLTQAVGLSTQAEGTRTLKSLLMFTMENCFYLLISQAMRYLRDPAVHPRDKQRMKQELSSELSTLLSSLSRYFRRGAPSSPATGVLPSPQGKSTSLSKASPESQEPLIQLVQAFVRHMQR
# Chain of UniProt Q9BSD7 (Q9BSD7 whole entry, looked up): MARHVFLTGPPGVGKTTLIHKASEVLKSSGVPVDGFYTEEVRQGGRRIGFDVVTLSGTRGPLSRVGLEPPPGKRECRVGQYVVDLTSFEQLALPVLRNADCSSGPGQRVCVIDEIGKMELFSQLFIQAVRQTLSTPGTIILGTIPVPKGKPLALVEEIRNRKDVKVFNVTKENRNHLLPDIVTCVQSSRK
# Chain of UniProt P03928 (P03928 whole entry, looked up): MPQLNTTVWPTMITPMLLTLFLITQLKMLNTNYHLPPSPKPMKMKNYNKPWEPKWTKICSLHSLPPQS
# Chain of UniProt Q96NT1 (Q96NT1 whole entry, looked up): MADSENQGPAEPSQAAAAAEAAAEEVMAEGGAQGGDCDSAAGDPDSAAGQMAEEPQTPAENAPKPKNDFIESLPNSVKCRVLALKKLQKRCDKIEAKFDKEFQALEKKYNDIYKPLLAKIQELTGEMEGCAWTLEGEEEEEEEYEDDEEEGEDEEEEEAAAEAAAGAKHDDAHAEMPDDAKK
# Chain of UniProt Q6N069 (Q6N069 whole entry, looked up): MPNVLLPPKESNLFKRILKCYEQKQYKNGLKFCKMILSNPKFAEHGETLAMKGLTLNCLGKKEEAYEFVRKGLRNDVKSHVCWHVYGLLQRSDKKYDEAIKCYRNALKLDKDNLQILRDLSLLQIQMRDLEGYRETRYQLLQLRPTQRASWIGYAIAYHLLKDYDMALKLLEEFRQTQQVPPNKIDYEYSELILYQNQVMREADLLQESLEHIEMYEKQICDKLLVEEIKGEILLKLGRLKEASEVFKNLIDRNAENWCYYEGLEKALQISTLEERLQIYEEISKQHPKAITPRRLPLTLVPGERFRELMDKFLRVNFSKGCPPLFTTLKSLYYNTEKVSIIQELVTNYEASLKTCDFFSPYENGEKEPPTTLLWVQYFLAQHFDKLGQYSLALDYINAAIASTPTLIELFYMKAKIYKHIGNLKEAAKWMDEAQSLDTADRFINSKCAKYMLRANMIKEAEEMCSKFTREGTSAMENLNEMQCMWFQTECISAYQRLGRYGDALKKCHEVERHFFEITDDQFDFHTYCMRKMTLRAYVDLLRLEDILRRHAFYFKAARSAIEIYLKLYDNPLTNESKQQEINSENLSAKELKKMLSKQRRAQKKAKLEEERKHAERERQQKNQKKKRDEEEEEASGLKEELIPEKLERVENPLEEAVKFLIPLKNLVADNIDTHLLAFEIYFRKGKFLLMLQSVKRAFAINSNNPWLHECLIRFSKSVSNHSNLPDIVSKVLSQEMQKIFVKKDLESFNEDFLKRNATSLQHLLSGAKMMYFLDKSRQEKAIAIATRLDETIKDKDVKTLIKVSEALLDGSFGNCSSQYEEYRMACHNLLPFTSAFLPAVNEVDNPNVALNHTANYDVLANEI
# Chain of UniProt O00159 (O00159 whole entry, looked up): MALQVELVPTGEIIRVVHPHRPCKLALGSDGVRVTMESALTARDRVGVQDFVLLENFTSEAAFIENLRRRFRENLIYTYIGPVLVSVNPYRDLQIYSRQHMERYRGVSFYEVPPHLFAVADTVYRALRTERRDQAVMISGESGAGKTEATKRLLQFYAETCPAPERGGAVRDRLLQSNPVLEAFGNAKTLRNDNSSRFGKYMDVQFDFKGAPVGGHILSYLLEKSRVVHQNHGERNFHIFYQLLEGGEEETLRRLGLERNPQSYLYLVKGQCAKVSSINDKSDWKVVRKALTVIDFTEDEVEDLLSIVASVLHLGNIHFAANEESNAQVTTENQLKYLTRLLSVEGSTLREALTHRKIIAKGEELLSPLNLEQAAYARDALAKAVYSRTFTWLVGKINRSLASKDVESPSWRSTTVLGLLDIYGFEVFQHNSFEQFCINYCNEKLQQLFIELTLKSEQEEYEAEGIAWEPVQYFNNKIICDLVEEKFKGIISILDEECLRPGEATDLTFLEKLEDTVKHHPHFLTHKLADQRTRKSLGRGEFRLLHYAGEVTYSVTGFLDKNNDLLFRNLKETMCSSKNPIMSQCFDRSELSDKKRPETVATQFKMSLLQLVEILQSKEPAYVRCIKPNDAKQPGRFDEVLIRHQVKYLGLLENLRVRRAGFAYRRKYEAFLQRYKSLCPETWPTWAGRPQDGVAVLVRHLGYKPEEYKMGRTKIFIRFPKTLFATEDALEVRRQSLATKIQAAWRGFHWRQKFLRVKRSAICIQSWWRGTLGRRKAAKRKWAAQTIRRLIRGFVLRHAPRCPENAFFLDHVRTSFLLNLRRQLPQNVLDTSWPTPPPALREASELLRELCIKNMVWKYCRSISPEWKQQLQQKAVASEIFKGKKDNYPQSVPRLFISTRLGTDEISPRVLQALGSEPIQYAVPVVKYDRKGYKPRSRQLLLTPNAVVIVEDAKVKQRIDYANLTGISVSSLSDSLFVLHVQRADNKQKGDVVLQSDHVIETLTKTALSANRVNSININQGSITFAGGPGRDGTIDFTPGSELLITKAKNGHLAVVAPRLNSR
# Chain of UniProt P47900 (P47900 whole entry, looked up): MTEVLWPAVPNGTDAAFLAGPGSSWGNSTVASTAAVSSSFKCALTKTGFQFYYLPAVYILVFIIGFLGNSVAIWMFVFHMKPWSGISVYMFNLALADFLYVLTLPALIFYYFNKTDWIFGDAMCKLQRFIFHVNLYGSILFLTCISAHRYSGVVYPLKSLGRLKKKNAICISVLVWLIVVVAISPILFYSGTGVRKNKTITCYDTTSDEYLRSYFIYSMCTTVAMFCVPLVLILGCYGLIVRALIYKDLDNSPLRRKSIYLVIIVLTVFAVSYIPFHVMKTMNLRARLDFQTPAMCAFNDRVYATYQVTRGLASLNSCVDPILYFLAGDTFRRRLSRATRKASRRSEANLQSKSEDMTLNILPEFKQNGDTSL
Target,log2 fold change (vemurafenib),log2 fold change [1],log2 fold change (barasertib),log2 fold change [2],log2 fold change (volasertib),log2 fold change [3],log2 fold change [4],log2 fold change [5],log2 fold change (saracatinib),log2 fold change (sotrastaurin),log2 fold change (alvocidib),log2 fold change (Tubastatin A),log2 fold change [6],log2 fold change (defactinib),log2 fold change [7],log2 fold change (encorafenib),log2 fold change [8],log2 fold change (alisertib),log2 fold change [9],log2 fold change (gefitinib)
NNMT (UniProt P40261),0.024,-0.036,-0.059,0.008,0.056,0.015,-0.062,0.03,-0.043,0.021,-0.001,-0.03,0,-0.049,-0.086,0.043,-0.317 (active),0,0.009,0.004
NTPCR (UniProt Q9BSD7),0.055,-0.001,0.016,0.005,-0.066,0.032,-0.038,-0.021,-0.009,0.011,0.007,-0.163,0.055,0.009,0.027,0.005,-0.007,0.007,0.058,-0.057
NUP188 (UniProt Q5SRE5),-0.006,-0.006,0.074,-0.067,-0.077,0.05,-0.031,-0.045,0.029,0.021,0.004,-0.049,-0.018,0.038,-0.016,-0.045,0.043,-0.007,0.025,0.011
NAP1L5 (UniProt Q96NT1),-0.094,0.005,0.037,0.181,-0.033,0.052,0.62 (active),-0.205,-0.15,0.08,0.161,-0.039,0.008,-0.032,-0.082,0.01,-0.047,0.021,-0.039,0.02
NNT (UniProt Q13423),0.012,-0.015,0.013,0.022,0.031,-0.004,0.041,-0.004,-0.025,-0.024,0.006,0.035,0.021,-0.005,-0.04,-0.018,-0.017,-0.001,0.021,0.012
MTOR (UniProt P42345),0.026,0.015,0.052,-0.045,-0.044,-0.006,-0.04,-0.031,0.005,0.03,-0.054,-0.118,-0.038,0.01,-0.025,0.016,0.014,0.006,0,-0.039
MYO1C (UniProt O00159),-0.016,0.039,-0.012,-0.042,-0.046,0.101,-0.025,-0.018,-0.019,0.028,0.029,-0.114,-0.057,0.052,-0.045,0.076,0.049,0.008,0.01,-0.02
NDUFAF5 (UniProt Q5TEU4),-0.015,0.007,-0.032,0.127,0.04,-0.103,-0.052,0.035,0.179,0,-0.004,0.12,-0.068,-0.047,0.175,0.18,-0.065,–,-0.033,–
NUDT5 (UniProt C9JYY9),–,–,–,0.036,–,–,–,–,–,–,–,–,0.026,–,–,0.066,-0.029,-0.092,–,-0.075
MUC5AC (UniProt P98088),–,–,–,–,–,0,–,–,–,–,–,-0.03,–,–,–,–,–,-0.233,–,0.013
MTHFD1 (UniProt V9GZ32),–,0.008,–,–,-0.145,–,–,–,–,–,–,–,–,–,–,–,–,0.108,0,-0.073
NUB1 isoform 2 (UniProt Q9Y5A7),–,–,–,–,–,–,–,–,–,-0.003,–,–,–,–,–,–,–,–,–,–
NPLOC4 (UniProt I3L3I1),–,–,0.125,0.104,–,–,–,–,0.152,-0.108,–,–,–,–,0.799,0.014,-0.143,–,–,–
NAA16 (UniProt Q6N069),0.902 (active),-0.048,0.246,-0.049,-0.078,0.057,–,–,-0.012,–,–,-0.097,–,0.086,-0.05,0.062,0.169,0.11,-0.03,0.142
NSA2 (UniProt O95478),-0.035,0.101,-0.093,0.067,0.034,-0.043,-0.441,-0.221,-0.084,–,-0.291,-0.181,-0.017,0.058,0.066,-0.184,-0.086,-0.14,-0.012,0.056
NFAT5 isoform 4 (UniProt O94916),–,–,-0.039,–,–,–,–,–,–,0,–,–,–,–,–,–,–,–,–,–
PARD3B (UniProt Q8TEW8),–,–,–,–,–,–,1.46,-0.046,-0.002,–,-0.125,–,0.005,–,0.093,–,–,–,–,–
MT-ATP8 (UniProt P03928),0.033,-0.036,0.057,0.063,0.015,0.128,0.711 (active),-0.144,–,-0.084,0.044,0.072,0.08,0.017,–,-0.071,-0.139,-0.017,-0.078,-0.081
NOCT (UniProt Q9UK39),–,-0.04,–,0,0.02,0.004,–,–,-0.103,-0.073,–,0.012,0.159,–,0.042,0.046,-0.01,0.009,-0.144,-0.088
P2RY1 (UniProt P47900),–,-0.08,0.034,0.006,-0.111,0.022,0.057,0.093,0.015,–,-0.025,0.06,-0.077,–,-0.013,0.054,0.057,–,-0.068,–
NEXN (UniProt Q0ZGT2),0.073,0.218,0.101,-0.132,0.051,0.075,-0.231,0.209,0.026,–,-0.102,-0.049,0.026,0.134,0.158,-0.096,0.044,0.004,-0.086,0.092
